About 83,000 compounds went through this panel and 20% of them were active in at least one assay; those are over-represented in the sample as a whole.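 The test compound was applied at a single concentration to cells in 96-well plates for 48 hours, and percent growth was recorded.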 Values without a mark were called inactive. Active and inactive are the calls of the source. How the source made its calls: active means growth percent below 10; inactive means the rest.

This note sets out measurements from PubChem BioAssay (NCI).

Common to all, as to test: NCI-60 one-dose screen, 48 h (100 = growth as untreated, 0 = no growth, -100 = all killed)
Common to all, as to details: 10 µM unless noted

Assay [1] has as its system HCT-15 colon.
In assay [2] the test system is HT29 colon.
Assay [3] relates to SNB-75 CNS.
Assay [4] has as its system SNB-19 CNS.
In assay [5] the test system is U251 CNS.
Assay [6] concerns PC-3 prostate.
Assay [7] concerns SK-MEL-5 melanoma.
Assay [8] relates to UACC-62 melanoma.
For assay [9], the system named is LOX IMVI melanoma.
In assay [10] the test system is SK-MEL-28 melanoma.
The subject of assay [11] is SK-MEL-2 melanoma.
Assay [12] has as its system EKVX NSCLC.
Assay [13] deals with SN12C renal.
The subject of assay [14] is UO-31 renal.
The subject of assay [15] is TK-10 renal.
Assay [16] relates to ACHN renal.
Assay [17] deals with CAKI-1 renal.
In assay [18] the test system is A498 renal.
Assay [19] deals with CCRF-CEM leukemia.
Assay [20] has as its system MOLT-4 leukemia.

`C=CCOc1ccc(/C=C2\SC(=S)N(CCc3ccc(O)cc3)C2=O)cc1`: the growth was 82.9% in assay [1]; 88.4% in assay [2]; 82% in assay [3]; 93.3% in [4]; 86% in [5]; 90.4% in assay [6]. Besides, the growth was 94.4% in assay [7]; 73.8% in assay [8]; -71.2% (active) in assay [9]; 110% in assay [10]; 106% in assay [11]; 91.4% in assay [12]. Moreover, the growth in assay [13] is 84.4%; in assay [14] it was 61.3%; in assay [15], 106%; in assay [16] it was 94%; in assay [17], 71.2%; in [18], 65.6%. The growth was 5.72% (active) in assay [19] and 40.4% in assay [20].

For the compound `COc1ccc(-c2nn3c(-c4cc(F)c(Cl)cc4Cl)nnc3s2)cc1`, the growth is 42% in assay [1]; 5.17% (active) in [2]; 7.7% (active) in assay [3]; 40.6% in assay [4]; 35.6% in assay [5]; 42.8% in assay [6]. The growth in assay [7] is 20.1%; in assay [8], 44.4%; in assay [9] it was 42.1%; in [10] it was 36.7%; in assay [11], 66.8%; in assay [12], 75.4%. Further, the growth was 72.5% in assay [13]; 49.7% in assay [14]; 105% in assay [15]; 66.7% in assay [16]; 37.7% in assay [17]; 65.9% in [18]. The growth in assay [20] was 21.6%.

Take `N#C/C(=N\Nc1ccc(Cl)cc1)C(=O)Nc1cc(-c2ccccc2)nn1-c1ccccc1`: the growth was 9.38% (active) in assay [1]; 34.1% in assay [2]; 62.1% in [3]; 30.4% in assay [4]; 23.1% in assay [5]; 6.71% (active) in assay [6]. In addition, the growth in assay [7] is -31% (active); in assay [8], 3.27% (active); in assay [9], 73.5%; in assay [10] it was 38.6%; in [11], 10.5%; in [12], 24.4%. Moreover, the growth in assay [13] is 0.137% (active); in assay [14] it was 47.1%; in [15], 28.6%; in [16], 33.9%; in [17], 21.5%; in assay [18] it was 3.5% (active). In addition, the growth in [19] is 15.3%; in [20], 26.1%.

On to `CCCN1C(=O)/C(=c2\sc3n(c2=O)NC2C(N=3)N(CC)C(=O)N2CC)c2ccccc21` (stereo not drawn), for which the growth in assay [1] was 24.6%; in assay [2] it was 13.5%; in [3] it was 12.9%; in assay [4], 40.2%; in assay [5] it was 29.9%; in assay [6], 42.5%. The growth in assay [7] was 41.8%; in [8], 31.8%; in assay [9], 38.8%; in assay [10], 54.5%; in [11] it was 68.6%; in assay [12], 55.7%. For the same compound, the growth was 38.1% in assay [13]; 46.7% in assay [14]; 86% in assay [15]; 47.5% in [16]; 40.7% in [17]; 29% in assay [18]. Further, in assay [20], the growth is 38%.

For `CC1=CC=C(NC(=O)/C=C/c2ccccc2)CC1Nc1nccc(-c2cccnc2)n1` (stereo not drawn), the growth in [1] is 14.6%; in assay [2], 13.6%; in assay [3], 8.46% (active); in assay [4], 66.8%; in assay [5], 38.1%; in assay [6] it was 25.2%. Besides, the growth in assay [7] is -42.9% (active); in assay [8], 37.9%; in assay [9] it was 41.3%; in [10] it was 35.3%; in assay [11] it was 28.2%; in [12], 67.4%. For the same compound, the growth was 50.3% in assay [13]; 65.2% in [14]; 107% in assay [15]; 50.3% in assay [16]; 32.5% in assay [17]; 24.7% in assay [18]. The growth in assay [19] is 19.4%; in assay [20] it was 26%.

With `[2H]C([2H])([2H])Oc1cccc(/C=C/C(=O)/C=C(/C=C/c2cccc(OC([2H])([2H])[2H])c2OC([2H])([2H])[2H])OB(F)F)c1OC([2H])([2H])[2H]`, the growth in assay [1] is 58.3%; in [2], 86.3%; in assay [3], 55.2%; in [4], 89.1%; in [5] it was 58.8%; in assay [6] it was 74.3%. The growth in assay [7] is 98.6%; in [8], 66.6%; in [9] it was 54.6%; in [10], 88.5%; in [11], 116%; in [12] it was 93.6%. The growth is 74% in [13]; 51.5% in assay [14]; 99.9% in assay [15]; 51.5% in assay [16]; 58.1% in [17]; 117% in [18]. Also, the growth was 4.12% (active) in assay [19] and 15.6% in assay [20].

In the case of `O=C(CC1(O)C(=O)Nc2ccc(Br)cc21)c1ccc(Cl)cc1` (stereo not drawn), the growth in [1] is 109%; in [2] it was 97.8%; in assay [3] it was 81.8%; in [4], 107%; in [5], 94.6%; in [6], 81.6%. The growth in [7] was 96.8%; in [8], 98.1%; in assay [9] it was 99.3%; in assay [10], 120%; in assay [11], 97.2%; in assay [12] it was 93.8%. In addition, the growth was 102% in [13]; 75.9% in assay [14]; 123% in assay [15]; 113% in assay [16]; 98.9% in [17]; 97.7% in assay [18]. In addition, the growth is 103% in [19] and 101% in [20].
